Here are results for 34 molecules from PubChem BioAssay AID1846 (The Scripps Research Institute Molecular Screening Center, 2009).

SMILES strings stand for the structures. In all, about 2,300 compounds went through this assay and about 1,500 (65%) were called active. The set was probably picked from earlier hits. The list is a sample of the results. Values without a mark were called inactive. Rule as the data show it: active = inhibition above about 18%; inactive = the rest.

This test concerns the target Heat shock protein HSP 90-alpha (Homo sapiens) (UniProt P07900). The experiment in a line: inhibitors of HSP90 chaperone activity – cell lysate, luminescence, confirmation (AID 1846).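 Also: 0% = vehicle wells and 100% = reference inhibitor wells.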 To be noted: rabbit reticulocyte lysate, luciferase refolding luminescence, 3 h; at 5.9 µM; stronger effect = higher value.
As for `Cc1nnc(SCC(=O)N2c3ccccc3C(C)(c3ccc(Cl)cc3)CC2(C)C)s1` (centres undefined), the inhibition is 8.97%.

With `CCc1ccc(Nc2ncc3c(n2)CC(c2ccco2)CC3=O)cc1` (centres undefined), the inhibition was -4.8%.

On to `Clc1ccc2nc(CSc3ccccc3)cn2c1`, for which the inhibition was 57% (active).

As to `O=C1CCC([N+](=O)[O-])C(c2ccccc2Br)N1` (centres undefined), the inhibition is -5.63%.

For `COc1ccc(C(=O)/C=C/Nc2ccccn2)cc1`, the inhibition is 96.8% (active).

For the molecule `Cc1cccc(CCNC(=O)Cn2ncc3c([nH]c4ccc(C)cc43)c2=O)c1`, the inhibition was 5.53%.

For the molecule `COc1cc(CNC2CCCCC2)c(Br)cc1OC1CCCC1`, the inhibition is 5.53%.

Turning to `CCN(CC)CCn1c(N)c(S(=O)(=O)c2ccccc2)c2nc3ccccc3nc21`, the inhibition was -3.4%.

Consider `COc1ccc(Cl)cc1NC(=O)Cn1nc(-c2ccc(C)cc2)n(C)c1=S`, for which the inhibition is -3.4%.

Regarding `CCOc1ccc(N/C=C/C(=O)c2ccccc2)cc1`, the inhibition is 75.5% (active).

Regarding `CCOc1ccc(OCc2ccc(C(=O)N(C)c3ccccc3)o2)cc1`, the inhibition was 28.8% (active).

As to `Cc1nn(CC(=O)Nc2ccc(F)cc2)c(=O)c2ccccc12`, the inhibition was -9.73%.

`O=C(Cc1ccccc1)N1CCN(S(=O)(=O)c2ccc([N+](=O)[O-])cc2)CC1`: the inhibition is 53.5% (active).

Regarding `Cc1ccc2nc(-c3ccc(Br)cc3)cn2c1`, the inhibition is 82% (active).

Take `CCCS(=O)(=O)N1CCCC(C(=O)NCCN2CCCCC2C)C1` (centres undefined): the inhibition was 1.9%.

On to `CC(C)CNC(=O)CC(NCC(C)C)C(=O)O` (centres undefined), for which the inhibition is -4%.

Regarding `COc1ccc(/C=N/Nc2ccccc2C(=O)O)cc1`, the inhibition was 29.5% (active).

For `COc1ccc(-c2nc(-c3ccccc3)no2)c(OC)c1`, the inhibition is 84.8% (active).

For the molecule `O=[N+]([O-])/C=C/c1ccc2c(ccn2Cc2ccccc2)c1`, the inhibition is 68.7% (active).

Take `CC(C)(C)OC(=O)c1c(N)n(CCCN2CCCC2=O)c2nc3ccccc3nc12`: the inhibition was -5.73%.

Turning to `Cc1ccc(C(=O)CSc2ccccc2C(=O)O)cc1`, the inhibition was 42.3% (active).

For the molecule `Cc1nc(NC(=O)c2cccc(Cl)c2)sc1-c1csc(Nc2cccc(Cl)c2)n1`, the inhibition is 23.7% (active).

Consider `Cn1c(-c2ccco2)nc2cc3ccccc3cc21`, for which the inhibition is 58.9% (active).

For the molecule `O=C(OC1CCOC1=O)c1ccc(-c2nc3ccccc3s2)s1` (centres undefined), the inhibition is 60.6% (active).

With `CCOC(=O)N1CCN(Cc2nc3c(c(=O)n(C)c(=O)n3C)n2Cc2ccccc2)CC1`, the inhibition is -3.3%.

On to `COC(=O)c1sc(NC(=O)c2ccc(OC)cc2OC)nc1C`, for which the inhibition is 67.3% (active).

As for `CCOC(=O)CNC(=O)c1nn(-c2cccc(OC)c2)c(=O)c2ccccc12`, the inhibition is -0.53%.

Take `CCc1ccc2oc(-c3ccc(N)cc3)nc2c1`: the inhibition is 53.6% (active).

Take `Cc1ccc(Nc2nc(-c3sc(NC(=O)c4ccccc4)nc3C)cs2)cc1`: the inhibition was 15.7%.

For `COc1ccc(C(=O)Nc2ccccc2C(=O)N/N=C/c2ccccc2OC)cc1`, the inhibition is 74.7% (active).

In the case of `O=C(Nc1nc2ccccc2s1)c1ccc2c(c1)OCO2`, the inhibition is 57.7% (active).

Turning to `COc1ccc(Nc2ncnc3ccc(Br)cc23)c(OC)c1`, the inhibition is 54.7% (active).

As to `CCc1nc(SCC(=O)Nc2ccccc2OC)n[nH]1`, the inhibition is 1.4%.

For `COc1cc(NS(=O)(=O)c2ccc3ccccc3c2)c2ncccc2c1`, the inhibition is 10.9%.

A word on the inhibition: it is the relative decrease from the control value, in per cent.
